# Test results from PubChem BioAssay AID1471 (National Center for Advancing Translational Sciences (NCATS), 2008).
# In all, about 230,000 compounds went through this assay and about 310 (0.13%) were called active. Entries that show only a call come without a potency. Inconclusive results (about 2%) are left out. The full list was thinned out, with actives kept by preference. Unmarked numbers belong to inactive results. Calls follow the shape of the dose curve; as a rule, active = well fitted activation curve with a large enough effect; inconclusive = small, poorly fitted or top-dose-only effect; inactive = no such curve, though single readings can be large or run the other way.
# Assay: qHTS Multiplex Assay to Identify Dual Action Probes in a Cell Model of Huntington: Cytoprotection (ATP); also: nearly all actives have a fitted effect of over 45% in size;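 as to cytoprotection (ATP increase): toxic huntingtin expression switched on by the ecdysone agonist tebufenozide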
# Settings: PC12 HTT-Q103 induced, ATP luminescence, 40 h; series mostly up to 56.4 µM
# How it was run: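 PC12 cells with ecdysone-inducible HTT exon 1 Q103-GFP, induced with 100 nM tebufenozide and co-treated with library compounds in a dose series (1536-well, 1500 cells/well). Cytoprotection read as ATP content by ATPlite luminescence.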
# Potency is read from the fitted curve at half-maximal effect.
Compound,cytoprotection (ATP increase),Potency
COc1ccc(-c2noc(-c3ccc(C)cc3)n2)cc1,inactive,
CCCCC/C=C\CC1OC1CCCCCCCC(=O)O (configuration not stated),inactive,
N#Cc1ccc(-c2ccc(F)cc2)nc1Sc1ccccc1,inactive,
C=CC1=C2C=C(C3CC3)N(CC(C)C)C=C2C(=O)C(C)(OC(=O)c2ccco2)C1=O (configuration not stated),-19.6% [at 10 µM],
CCN1C(=O)N[C@@H](CCc2ccccc2)C(C(=O)OC)=C1C,-1.46% [at 10 µM],
CC(=O)OC1C([N+]2(C)CCCCC2)C[C@H]2C3CC[C@H]4C[C@H](OC(C)=O)C([N+]5(C)CCCCC5)CC4(C)C3CCC12C (some centres not stated),inactive,
COc1ccc(-c2c(C)cc3oc(=O)cc(-c4ccccc4)c3c2C)cc1F,inactive,
CCN1C(=O)N[C@@H](c2ccccc2)[C@H](C(C)=O)[C@H]1C,-16.1% [at 10 µM],
CC1=C(C/C=C(\C)CCCC(C)CCCC(C)CCCC(C)C)C(=O)c2ccccc2C1=O (configuration not stated),inactive,
C=CCN1c2ccccc2[C@]23C[C@@H](C(=O)OC)N(S(=O)(=O)c4ccc([N+](=O)[O-])cc4)C2=NC(C(=O)OC)=C(C(=O)OC)[C@H]13,-23.4% [at 10 µM],
N#Cc1c(-c2ccc(F)cc2)nc(-c2ccccc2)[nH]c1=O,inactive,
O=C(N/N=C/c1cccc2cccnc12)[C@H]1C[C@@H]1c1ccccc1,23.6% [at 10 µM],
COC(=O)N1C(/C=C/C=C/c2ccc(OC)cc2)=Cc2ccccc2C1CC(C)=O (configuration not stated),-21.1% [at 10 µM],
COc1ccc(NC(=S)NC2CCS(=O)(=O)C2)cc1 (configuration not stated),2.72% [at 0.074 µM],
COc1ccccc1CN(C)c1nnnn1-c1ccccc1,inactive,
CCCN(CCc1ccccc1)C1CCc2c(O)cccc2C1 (configuration not stated),inactive,
CC(=O)N(CC(O)CO)c1c(I)c(C(=O)NCC(O)CO)c(I)c(C(=O)NCC(O)CO)c1I (configuration not stated),inactive,
CC(C)[C@@H]1NC(=O)[C@H](Cc2ccccc2)NC(=O)[C@@H](CC(=O)O)NC(=O)CNC(=O)[C@H](CCCNC(=N)N)NC1=O,inactive,
CCCCc1nnc(NC(=O)CSc2nc(N)cc(=O)[nH]2)s1,,3160 nM (active)
CCCCCCCC/C=C\CCCCCCCC(=O)NCC(=O)O,inactive,
Nc1nc(CC(=O)CSc2ccc(Cl)cc2)nc(Nc2ccc(F)cc2)n1,-29.1% [at 10 µM],

Compound,cytoprotection (ATP increase),Potency
C=C1c2cccc(OC)c2O[C@H](C(=O)OCC)[C@@H]1CCCCCC,inactive,
Cc1c(N=Nc2ccc(N(C)C)cc2)c(=O)n(-c2ccccc2)n1C,-1.47% [at 10 µM],
C/C=C1\C2C=C(C)CC1(N)c1ccc(=O)[nH]c1C2 (configuration not stated),inactive,
CCOC(=O)C1=C(C)c2ccccc2OC1C(=O)OCC (configuration not stated),inactive,
Cc1csc(-c2nc3ccccc3n2C)n1,-116% [at 1.9 µM],
CSc1ncccc1C(=O)N1CCCC(CCC(=O)NCc2ccccc2F)C1 (configuration not stated),4.93% [at 10 µM],
COc1cccc([C@@H]2Oc3ccc(Br)cc3C(=O)[C@H]2OC(=O)NCCc2ccc(OC)c(OC)c2)c1,inactive,
Cc1ccc(-c2ncc(Cl)cc2-c2ccc(S(C)(=O)=O)cc2)cn1,inactive,
NC(=O)c1sc(-c2ccsc2)cc1N,inactive,
C[C@H]1Cc2c(-c3ccccc3)nc3c(c2CO1)CN(S(=O)(=O)c1ccc(Cl)c2nonc12)CC3,-22.4% [at 10 µM],
O=C(NCCSCc1ccccc1)c1ccc(Cl)c(S(=O)(=O)N2CCOCC2)c1,,398 nM (active)
CC/C=C\C/C=C\C/C=C\C/C=C\C/C=C\C/C=C\CCC(=O)NCCc1ccc(O)c(O)c1,inactive,
COc1cccc(CC(=O)N2CCc3nc(COc4ccccc4)c4c(c3C2)CO[C@@H](C)C4)c1,16.2% [at 10 µM],
Nc1nc2c(ncn2[C@@H]2O[C@H](COP(=O)(O)OP(=O)(O)OP(=O)(O)O)[C@@H](O)C2O)c(=O)[nH]1 (some centres not stated),inactive,
COc1cccc(-c2cc(=O)c3cc(NC(=O)c4ccc(C)cc4)ccc3[nH]2)c1,inactive,
COC(=O)C1=C(C(=O)OC)[C@@H]2N(Cc3ccccc3)c3ccccc3[C@@]23C[C@@H](C(=O)OC)N(S(=O)(=O)c2ccc(C(F)(F)F)cc2)C3=N1,23.4% [at 10 µM],
CCCCC/C=C\C/C=C\CCCCCCCCCC(=O)NCC(=O)O,inactive,
C=CC(C1=CC(=O)C=CC1=O)c1ccc(O)cc1 (configuration not stated),inactive,
CCNC(=O)COC(=O)/C=C/c1c(C)nn(Cc2cccc(OC)c2)c1Cl,inactive,
C/C=C(\C)C(=O)O[C@H]1CC(C)=C2C(=O)C=C(C)C2[C@@H]2OC(=O)[C@@](C)(OC(=O)C=C(C)C)C21 (some centres not stated),inactive,
c1ccc(CSc2ncnc3c2sc2nc(N4CCOCC4)c4c(c23)CCCC4)cc1,inactive,

Compound,cytoprotection (ATP increase),Potency
CCOC(=O)C1CSC(CC(=O)Nc2ccc(OCC)cc2)C(=O)N1 (configuration not stated),0.901% [at 10 µM],
COC(=O)c1cc(C(=O)OCC(=O)Nc2cc(C)on2)cc([N+](=O)[O-])c1,-6.88% [at 10 µM],
CC1=C2[C@@H](O)[C@H]([C@@H](C)C(=O)NCCC(C)C)CC[C@@]2(C)C=CC1=O,inactive,
COc1cc(OC)c2c(c1)OC(=O)CC2c1cc(OC)c(OC)c(OC)c1 (configuration not stated),inactive,
COCCNc1nc(-c2ccccc2)nc2c1oc1ccccc12,13.7% [at 10 µM],
COC(=O)c1cc(NC(=O)CN2CCN(C(C)=O)CC2)cc(C(=O)OC)c1,inactive,
C=C(C)C(=O)c1ccc(F)cc1,inactive,
NNc1nnc(NN)c2ccccc12,inactive,
CCCCCCCC1=Cc2ccc(F)cc2C(C(C(=O)OC)C(=O)OC)N1C(=O)OC (configuration not stated),inactive,
CCn1c(C(C)C)n[nH]c1=S,inactive,
CC(OC(=O)CNS(=O)(=O)/C=C/c1ccccc1)C(=O)Nc1ccc(S(=O)(=O)N2CCCC2)cc1 (configuration not stated),15.7% [at 10 µM],
CC(C)(C)OC(=O)NCCCC1=CC2=CC(=O)C(C)(OC(=O)c3ccco3)C(=O)C2=CO1 (configuration not stated),inactive,
CCCCC/C=C\C/C=C\C/C=C\CCCCC(=O)NCC(=O)O,inactive,
CO[C@@]12[C@@H](COC(N)=O)C3=C(C(=O)C(C)=C(N)C3=O)N1C[C@@H]1N[C@@H]12,inactive,
COc1ccc2c(c1)O[C@@H](c1ccc3c(c1)OCO3)[C@H](OC(=O)NCCc1ccc(OC)c(OC)c1)C2=O,inactive,
COc1ccc2c(c1)O[C@@H](c1ccc3c(c1)OCO3)[C@H](OC(=O)NCc1ccco1)C2=O,inactive,
NCCC(=O)c1ccccc1N,inactive,
N#Cc1ccc(-c2nc3cc(C#N)c(C#N)cc3nc2-c2ccccc2)cc1C#N,,2820 nM (active)
CC(C)C1=CC2=CC[C@H]3[C@](C)(C(=O)O)CCC[C@]3(C)C2CC1 (some centres not stated),inactive,
COC(=O)CSc1ccc2nnc(CCNS(=O)(=O)c3ccc(C)cc3)n2n1,inactive,
